Data from PubChem BioAssay (NCI).
Compounds without any hit were thinned out: in the full panel of roughly 79,000, 15% have a hit. The source made the active and inactive calls. Cut-off read from the data, not from the text of the source: active = growth inhibition above about 70%; inactive = the rest.

Key:
[1] = NCI Yeast Anticancer Drug Screen. Data for the rad50 strain (AID 155);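 note: 0% = growth of vehicle-only cultures of the same strain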; details: S. cerevisiae rad50 strain growth inhibition; at 50.0 µM; hits give high values
In short: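 Compounds were tested on a yeast strain with an engineered DNA damage repair alteration; the reported value is growth inhibition normalised to vehicle treatment.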

[2] = NCI Yeast Anticancer Drug Screen. Data for the mec2-1 strain (AID 157); details: S. cerevisiae mec2-1 strain, at 50.0 µM, hits give high values
In short: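 mec2-1 yeast strain, carrying an alteration in DNA damage repair or cell cycle control, was exposed to compounds; growth inhibition was measured relative to vehicle-treated controls.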

[3] = NCI Yeast Anticancer Drug Screen. Data for the sgs1 mgt1 strain (AID 161);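 note: 0% = growth of cultures given vehicle only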; details: S. cerevisiae sgs1 mgt1 strain, at 50.0 µM, hits give high values
In short: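 Growth of a repair-deficient yeast mutant was monitored after compound treatment and expressed as inhibition relative to vehicle-treated cultures.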

[4] = NCI Yeast Anticancer Drug Screen. Data for the cln2 rad14 strain (AID 165);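 note: 0% = growth equal to vehicle treated cultures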; details: S. cerevisiae cln2 rad14 strain, at 50.0 µM, hits give high values
In short: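 Yeast carrying cln2 and rad14 alterations (cell cycle control and DNA damage repair) were exposed to compounds. Growth inhibition was measured against vehicle-treated controls.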

[5] = NCI Yeast Anticancer Drug Screen. Data for the bub3 strain (AID 167); details: S. cerevisiae bub3 mutant strain, at 50.0 µM, hits give high values
In short: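 Growth of a checkpoint-deficient yeast mutant is measured after compound exposure. Values represent inhibition relative to vehicle.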

[6] = NCI Yeast Anticancer Drug Screen. Data for the mlh1 rad18 strain (AID 175); details: S. cerevisiae mlh1 rad18 strain growth inhibition; at 50.0 µM; hits give high values
In short: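 Growth inhibition of the yeast strain was measured after compound exposure and expressed relative to vehicle-treated controls. The strain carries defined defects in DNA damage repair.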

Measured: growth inhibition

O=C1OC(C(Cl)(Cl)Cl)Nc2ccccc21 (centres undefined)
inactive: [1] 13.8% | [2] -19.8% | [3] 9.35% | [4] 15.6% | [5] 19.4% | [6] 12.9%

COC(=O)N1c2ccccc2N(C(=O)OC)c2c1oc1ccccc1c2=O
inactive: [1] 38.2% | [2] 12.6% | [3] 33.6% | [4] 7.3% | [5] 26.5% | [6] 31.9%

COc1cc(/C=C2/C(=O)N(C(=O)c3ccccc3O)N=C2C)ccc1O
inactive: [1] -6.55% | [2] -10.3% | [3] -9.4% | [4] 9.75% | [5] 1.65% | [6] -13.9%

N=C(N)n1ncc2c1CCC/C2=N/N=C(N)N
inactive: [1] 17.5% | [2] 17.1% | [3] 13.5% | [4] 64.3% | [5] 29.9% | [6] 3.9%

CC(N)(C(=O)O)c1ccccc1 (centres undefined)
inactive: [1] -2.45% | [2] -2.45% | [3] 18.6% | [4] -25.2% | [5] -13.9% | [6] -21.4%

c1coc(C2OCCO2)c1
inactive: [1] -24.1% | [2] -31.6% | [3] -26.6% | [4] 6.75% | [5] -21.8% | [6] -3.1%

CCN(CC)Cc1cc(Nc2ccnc3ccc4nn(C)nc4c23)ccc1O
inactive: [1] -16.4% | [2] -19.4% | [3] -28.1% | [4] 4.45% | [5] 6.65% | [6] -1.75%

O=CNCO
inactive: [1] 19.6% | [2] 14.2% | [3] 22.6% | [4] 18.9% | [5] 8.5% | [6] 19.1%

CCCCCCCCCCOC(=O)C(C)O (centres undefined)
inactive: [1] 8.4% | [2] 2.95% | [3] 5.35% | [4] 5.55% | [5] -16.3% | [6] -4.75%

Cc1ccc(NC(=O)CCC(=O)C(C)C(=O)c2ccccc2)cc1C (centres undefined)
inactive: [1] -72.1% | [2] -7.6% | [3] -14.3% | [4] -55.7% | [5] -12.8% | [6] -9.4%

S=C(S)NC1CCN(Cc2ccccc2)CC1
inactive: [1] 56.4% | [2] 30.6% | [3] 49% | [4] 48% | [5] 61.5% | [6] 26.1%

CON(C)c1nc2ccccc2o1
inactive: [1] -22.1% | [2] -8.45% | [3] -9% | [4] -16.8% | [5] -2.3% | [6] -17.6%

CN1C(=O)CC2C(=O)N(Cc3ccccc3)C(=O)C2C1=O (centres undefined)
inactive: [1] 14% | [2] -4% | [3] -0.8% | [4] 11.6% | [5] 1.3% | [6] -2.85%

N#CC1CNCCC1=N (centres undefined)
inactive: [1] -5.75% | [2] -3.2% | [3] 13.4% | [4] -1.1% | [5] -1.55% | [6] -6.8%

O=C1Nc2ccccc2CS1
inactive: [1] 0.55% | [2] -4.9% | [3] -2.1% | [4] -5.85% | [5] 6.95% | [6] -1.05%

S=C(NCc1ccco1)Nc1ccccc1Cl
inactive: [1] 5.5% | [2] -4.1% | [3] 16.2% | [4] 4.5% | [5] 4.4% | [6] 1.2%

N#Cc1nc(C(O)c2ccccc2)oc1N (centres undefined)
inactive: [1] -6.75% | [2] 16.4% | [3] -7.05% | [4] 11.8% | [5] -10.3% | [6] -71.1%

COc1ccc(/C=C2/C(=O)N(c3ccccc3)N=C2C)cc1
inactive: [1] 22.2% | [2] -2.2% | [3] 17.3% | [4] 0.4% | [5] 16.7% | [6] 22.1%

CCCC(=O)c1ccccc1
inactive: [1] 35.5% | [2] 3% | [3] 19.9% | [4] 15% | [5] 26.1% | [6] 21.9%

CC(=O)CCc1ccc(OC(=O)C(Cl)Cl)cc1
inactive: [1] 27% | [2] 12.1% | [3] 18.7% | [4] 13.8% | [5] 13.9% | [6] 29.6%

CCO/C=C1/N=C(c2ccc(OC)c(OC)c2)OC1=O
inactive: [1] -6.3% | [2] 5.6% | [3] 18.6% | [4] -67.8% | [5] -7.2% | [6] 12.2%

NC1C(O)C(N)C(O)C(O)C1O (centres undefined)
inactive: [1] 3.3% | [2] 20.4% | [3] 5.6% | [4] 1.6% | [5] -13.4% | [6] 3.25%

CCOC(=O)CNC(=O)NC
inactive: [1] 1.25% | [2] 8.15% | [3] -6.75% | [4] -11.7% | [5] -6.25% | [6] 38%

CCCOCC(O)CNCCNCC(O)COCCC (centres undefined)
inactive: [1] 4.1% | [2] -2.7% | [3] 8.15% | [4] -34.5% | [5] -3.65% | [6] 7.3%

FC(F)(F)c1ccc(Cl)c(N=C=S)c1
inactive: [1] -26.1% | [2] -9.15% | [3] 31.4% | [4] -108% | [5] -21.8% | [6] -4.7%

C[n+]1cccc(C(=O)c2ccccc2)c1
inactive: [1] 6.4% | [2] -4.8% | [3] 0.65% | [4] 12.1% | [5] -0.55% | [6] 6.5%

COc1ccc2c(c1)c1ccc3c(c1n2C)C(=O)C=CC3=O
inactive: [1] 8.4% | [2] -1.6% | [3] 43% | [4] 11% | [5] 4.8% | [6] 15.7%

CC(=O)OCCOCNC(=S)N/N=C/c1cc([N+](=O)[O-])ccc1O
inactive: [1] 25.9% | [2] -2.75% | [3] 15.6% | [4] 42% | [5] 10.7% | [6] -0.05%

CCOC(=O)C1=C(C(=O)c2ccc(C)cc2)C(c2c(Cl)cccc2Cl)C(C(=O)c2ccc(C)cc2)=C(C(=O)OCC)N1
inactive: [1] 18.4% | [2] 21.1% | [3] 37.8% | [4] 44.5% | [5] 54.9% | [6] 38%

CC(C)(C)c1ccnc(C(O)(C(F)(F)F)C(F)(F)F)c1
inactive: [1] -3.4% | [2] -12.2% | [3] -12.2% | [4] -43.8% | [5] -7.75% | [6] -12.4%

C#CC1(O)c2ccccc2C(=O)c2ccccc21
inactive: [1] -1.05% | [2] -7.85% | [3] -7.65% | [4] -7.35% | [5] 6.7% | [6] -2.35%

CCOC(=O)c1cc2sc(NC(=O)c3ccco3)nc2o1
inactive: [1] 10.8% | [2] 12.2% | [3] 48.8% | [4] 4.3% | [5] 6.6% | [6] 27.6%

CCOC(=O)c1[nH]n(-c2ccccc2)c(=O)c1/C=N/C(=S)Nc1c(CC)cccc1CC
inactive: [1] -18.1% | [2] -29.2% | [3] -18.2% | [4] -13.2% | [5] -8.25% | [6] -15.1%

CN1CCc2c1nc(-c1ccc(Cl)cc1)c1c2N(C)CC1
inactive: [1] 5.15% | [2] 1.5% | [3] 0% | [4] 9% | [5] -9.55% | [6] -7.35%

CN(C)c1c2c(oc(=O)c1Cl)-c1ccccc1OCC2
inactive: [1] -14.3% | [2] -12.8% | [3] -10.4% | [4] -4.85% | [5] -19.1% | [6] -17.6%

O=[N+]([O-])c1ccc2c(c1)C(=Nc1ccc(Cl)cc1)c1ccccc1-2
inactive: [1] -0.95% | [2] -8.6% | [3] -8% | [4] -32% | [5] 24.1% | [6] 5.45%

COC(=O)CCCCCCCCCCCCC1C=CCC1 (centres undefined)
inactive: [1] 8.9% | [2] -31.1% | [3] 11.4% | [4] 9.25% | [5] -5.85% | [6] 4.25%

CC(C)(C)OC(=O)N1CC(C)(C)N2C(=O)C3(CCCO3)C12 (centres undefined)
inactive: [1] -4.3% | [2] -9.85% | [3] -7.15% | [4] -0.4% | [5] -16.6% | [6] 5.65%

C[Si](C)(C)c1ccc2c(c1O)C(=O)c1ccccc1C2=O
inactive: [1] 10.6% | [2] 16.9% | [3] 31.9% | [4] 53.6% | [5] -1.15% | [6] 3.3%
